High-throughput results: PubChem, National Center for Advancing Translational Sciences (NCATS)
PLK1 PBD inh = blocks phosphopeptide binding to human PLK1 polo-box domain. Potency, µM, actives largely listed as inhibitors. P53350. AID 720504. Plk1 PBD binding of FITC phosphopeptide, fluorescence polarization. 360,000 tested, 2.8% active; also: series mostly up to about 57 µM; nearly all actives have a fitted effect of over 65% in size
JMJD2A Tudor = inhibitors of human JMJD2A Tudor domain. O75164. AlphaScreen JMJD2A-Tudor / H3K4me3 peptide binding. Potency, µM (highest dose often 114 µM), most hits filed as inhibitors. 390,000 tested, 4.4% active. AID 504339; also: nearly all actives have a fitted effect of over 50% in size
BAZ2B block = blocks human BAZ2B; AID 504333; Potency, µM (highest dose often 114 µM), most hits filed as inhibitors; AlphaScreen BAZ2B-H3K14Ac peptide displacement; 360,000 tested, 4.4% active; also: nearly all actives have a fitted effect of over 60% in size
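BAZ2B (50 nM) with biotin-H3(5-23)K14Ac peptide (50 nM) in PBS pH 7.4, 0.01% Tween-20, preformed 30 min, then compound 30 min at room temperature; top concentration 110uM. AlphaScreen streptavidin donor/nickel chelate acceptor beads (10 ug/mL final), 20 min dark, signal read.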
G9a block = G9a (human) methyltransferase inhibition. G9a H3K9 monomethylation, AlphaScreen, 2 h. Potency, µM (highest dose often 102 µM), hits mostly inhibitors. 350,000 tested, 8.8% active; also: nearly all actives have a fitted effect of over 75% in size
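Chemiluminescent proximity detection of H3K9 monomethylation, read after 10 min bead incubation in the dark. Reaction: 20 nM G9a, 500 nM biotin-H3K9 peptide, 20 uM SAM cofactor, 2 h, room temperature, following 15 min enzyme-compound preincubation.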
HP1b binding inh = inhibitors of HP1-beta chromodomain binding to methylated histone tails; P83916; AlphaScreen HP1-beta / biotin-H3K9me3 peptide binding; Potency, µM (series often up to 114 µM), usual class: inhibitors; 390,000 tested, 0.56% active; AID 540317; also: nearly all actives have a fitted effect of over 70% in size
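HP1-beta protein (50 nM final) preincubated 30 min at room temperature with biotinylated H3(1-18)K9me3 peptide (50 nM) in PBS pH 7.4, 0.01% Tween-20, then compound added for 30 min. AlphaScreen streptavidin donor/nickel chelate acceptor beads (10 ug/mL final), 30 min dark, luminescence read.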
Sfp PPTase inh = inhibitors of Bacillus subtilis Sfp phosphopantetheinyl transferase. Q9F4F7. Biochemical Sfp PPTase activity, qHTS. Potency, µM, hits mostly inhibitors. AID 1490. 310,000 tested, 3.5% active;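 also: the enzyme is Sfp with the accession as filed and its product quenches rhodamine fluorescence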
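Compounds were incubated with enzyme (final 15 nM) for 15 min at room temperature before substrate addition started the reaction. Fluorescence at 525 nm excitation, 598 nm emission was recorded immediately and after 30 minutes.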
Hits are given with their value; [ ] = remark or other dose. This is a sample that favours compounds with a hit; in the whole collection about 12% have one here. Calls follow the shape of the dose curve; as a rule, active = well fitted curve in the direction sought with a large enough effect; inconclusive = small, poorly fitted or top-dose-only effect, or another doubt; inactive = no such curve, though single readings can be large; an effect the other way counts as inactive or inconclusive.

For COC(=O)[C@H]1O[C@@H](c2cc(OC)c(C)c(OC)c2OCc2ccccc2)[C@H](C)[C@@H]2O[C@]12C the results were Sfp PPTase inh inactive.
CCOC(=O)C/C(C)=N\Nc1nc(-c2ccccc2)cs1 was read as PLK1 PBD inh inconclusive, JMJD2A Tudor inactive, BAZ2B block inactive, G9a block inconclusive, HP1b binding inh inactive and Sfp PPTase inh inconclusive.
CCOc1ccc(-c2nnc3ccc(SCC(=O)Nc4nc5ccc(C)cc5s4)nn23)cc1 was read as PLK1 PBD inh inactive, JMJD2A Tudor inactive, BAZ2B block inactive, G9a block 44.7µM, HP1b binding inh inactive and Sfp PPTase inh inconclusive.
Screening Cc1c(N=C2C=CC(=O)c3ccccc32)c(=O)n(-c2ccccc2)n1C returned PLK1 PBD inh 19µM, JMJD2A Tudor 45µM, BAZ2B block 28µM, G9a block 35µM, HP1b binding inh 10µM and Sfp PPTase inh 18µM.
COc1cc(N=Nc2ccc3ccccc3c2)ccc1O was read as PLK1 PBD inh inactive, JMJD2A Tudor 40µM, BAZ2B block 25µM, G9a block inactive[12.7 µM], HP1b binding inh inconclusive and Sfp PPTase inh inactive.
For Cc1ccc(/C=C/S(=O)(=O)NCC(=O)OCC(=O)Nc2ccc(C(=O)N(C)C)cc2)cc1 the results were PLK1 PBD inh inactive, JMJD2A Tudor inactive, BAZ2B block inactive, G9a block inactive[12.7 µM] and HP1b binding inh inactive.
`CCOc1ccc(N2C(=O)c3cccnc3C2=O)cc1` gave PLK1 PBD inh inactive, JMJD2A Tudor inconclusive, BAZ2B block 56µM, G9a block inactive, HP1b binding inh inactive and Sfp PPTase inh inactive.
CCS(=O)(=O)c1ncc(Cl)c(C(=O)Nc2ccc(S(=O)(=O)N3CCCC(C)C3)cc2)n1 (stereo unspecified) was read as PLK1 PBD inh inconclusive, JMJD2A Tudor inconclusive, BAZ2B block inactive, G9a block 79.4µM, HP1b binding inh inactive and Sfp PPTase inh inconclusive.
Screening COc1ccc(-c2nn(Cc3ccccc3)cc2C(=O)N2CCN(c3ncccn3)CC2)cc1 returned PLK1 PBD inh inactive, JMJD2A Tudor inactive, BAZ2B block inactive, G9a block inconclusive and HP1b binding inh inactive.
COC/C=C/C1=CC2=CC(=O)C(C)(OC(=O)C3CCCC3)C(=O)C2=CO1 (stereo unspecified) was read as PLK1 PBD inh 23.8µM, JMJD2A Tudor 63.1µM, BAZ2B block 56.2µM, G9a block inconclusive, HP1b binding inh inconclusive and Sfp PPTase inh 79.4µM.
`CCSC[C@H](NC(=O)[C@H](C)NC(=O)[C@@H](N)Cc1ccc(O)cc1)C(=O)N[C@@H](CC(=O)O)C(=O)N[C@H](C(=O)N[C@@H](C)C(=O)N[C@H](C(=O)N[C@@H](CSCC)C(=O)N[C@H](C(=O)N[C@H](C(=O)N[C@@H](Cc1cnc[nH]1)C(=O)N[C@@H](CCCNC(=N)N)C(=O)N[C@@H](CC(C)C)C(=O)N[C@@H](C)C(=O)NCC(=O)N[C@@H](CC(C)C)C(=O)N[C@@H](CC(C)C)C(=O)N[C@@H](CO)C(=O)N[C@@H](CCCNC(=N)N)C(=O)N[C@@H](CO)C(=O)NCC(=O)NCC(=O)N[C@H](C(=O)N[C@H](C(=O)N[C@@H](CCCCN)C(=O)N[C@@H](CC(N)=O)C(=O)N[C@@H](CC(N)=O)C(=O)N[C@@H](Cc1ccccc1)C(=O)N[C@H](C(=O)N1CCC[C@H]1C(=O)N[C@H](C(=O)N[C@@H](CC(N)=O)C(=O)N[C@H](C(=O)NCC(=O)N[C@@H](CO)C(=O)N[C@@H](CCCCN)C(=O)N[C@@H](C)C(=O)N[C@@H](Cc1ccccc1)C(N)=O)C(C)C)[C@@H](C)O)C(C)C)C(C)C)C(C)C)[C@@H](C)O)C(C)C)[C@@H](C)O)[C@@H](C)O` gave Sfp PPTase inh inactive.
O=C(Cn1sc2ccccc2c1=O)Nc1ccc(F)cc1 was read as PLK1 PBD inh 3µM.
`CCOC(=O)c1nc(N)c(C(=O)OCC)[nH]1` gave PLK1 PBD inh 10.6µM, JMJD2A Tudor inactive[11.4 µM], BAZ2B block inactive, G9a block inactive, HP1b binding inh inactive and Sfp PPTase inh inactive.
COc1ccc(C)cc1NC(=O)C1CCCN(S(=O)(=O)c2ccc3c(c2)oc(=O)n3C)C1 (stereo unspecified) was read as JMJD2A Tudor inactive, BAZ2B block inactive, G9a block inactive and HP1b binding inh inactive.
Screening Cn1cccc1CC(=O)NNC(=S)Nc1ccc(F)cc1 returned PLK1 PBD inh inactive, JMJD2A Tudor inconclusive, BAZ2B block inactive, G9a block inconclusive, HP1b binding inh inactive and Sfp PPTase inh inactive.
Cc1cc(-c2ccco2)n2c(nc3ccccc32)c1C#N was read as PLK1 PBD inh 11µM, JMJD2A Tudor inactive[11.4 µM], BAZ2B block inactive, G9a block inconclusive, HP1b binding inh inactive and Sfp PPTase inh inactive.
For N[C@@H](CSS(=O)(=O)O)C(=O)O the results were G9a block inactive and Sfp PPTase inh 45µM.
Screening O=C1CCCc2c1[nH]c1ccccc21 returned PLK1 PBD inh inactive, JMJD2A Tudor inactive, BAZ2B block inactive, G9a block inconclusive, HP1b binding inh inactive and Sfp PPTase inh inactive.
`COc1cccc(/C=N\NC(=O)c2ccc(Cn3cc(Br)c([N+](=O)[O-])n3)o2)c1O` gave PLK1 PBD inh inactive, JMJD2A Tudor inactive, BAZ2B block inactive, G9a block inactive, HP1b binding inh inactive and Sfp PPTase inh inconclusive.
`COC(=O)c1ccc(CSc2nc3ccc(S(=O)(=O)N4CCOCC4)cc3[nH]2)cc1` gave PLK1 PBD inh inactive, JMJD2A Tudor inactive, BAZ2B block inactive, G9a block 14µM, HP1b binding inh inactive and Sfp PPTase inh inactive.
`CCN(CC)c1ccc(/C=N/Nc2ccccc2)c(O)c1` gave PLK1 PBD inh inconclusive, JMJD2A Tudor 28.2µM, BAZ2B block 44.7µM, G9a block inconclusive, HP1b binding inh 15.8µM and Sfp PPTase inh 56.2µM.
CCOC(=O)/C(=N/Nc1ccc(OC)cc1)Sc1nnc(CCc2ccccc2)n1-c1ccccc1 was read as PLK1 PBD inh inactive, JMJD2A Tudor inactive, BAZ2B block inactive, G9a block inconclusive, HP1b binding inh inactive and Sfp PPTase inh inactive.
CC[N+]1=CN(c2ccccc2)C(C)=CC1(C)C was read as PLK1 PBD inh inconclusive, JMJD2A Tudor inconclusive, BAZ2B block inactive, G9a block 1.8µM, HP1b binding inh inactive and Sfp PPTase inh inactive.
`O=C(CCCOc1ccc(Cl)cc1Cl)N/N=C/c1ccc(Cl)cc1` gave PLK1 PBD inh 15µM, JMJD2A Tudor inconclusive, BAZ2B block inactive, G9a block inactive, HP1b binding inh inconclusive and Sfp PPTase inh inactive.
CCN(CC(=O)Nc1c(F)cccc1F)C(=O)CNC(=O)c1cccc(C)c1 was read as PLK1 PBD inh inactive, JMJD2A Tudor inactive, BAZ2B block inactive, G9a block inactive, HP1b binding inh inactive and Sfp PPTase inh inactive.
O=C(CSCc1ccco1)Nc1cc(C(F)(F)F)ccc1N1CCOCC1 was read as PLK1 PBD inh inactive, JMJD2A Tudor inactive, BAZ2B block inactive, G9a block inconclusive, HP1b binding inh inactive and Sfp PPTase inh 56µM.
For Cc1ccc(-c2noc(CCC(=O)N(C)c3ccccc3C)n2)cc1 the results were PLK1 PBD inh inactive, JMJD2A Tudor inactive, BAZ2B block inactive, G9a block inactive, HP1b binding inh inactive and Sfp PPTase inh 50µM.
`COC(=O)N[C@@H](c1cccc(C)c1)C(C(C)=O)C(=O)OC` (stereo partly specified) gave Sfp PPTase inh inactive.
